Compound activity (PubChem)
IMPase Li cell: IMPase inhibition in cells with lithium potentiation; CHO-M1 cells, IP1 TR-FRET (IP-One), carbachol + lithium; 210,000 compounds, 0.35% hits; Potency, µM (highest dose often 59.4 µM), for inactives: at the top dose activity, negative = IMPase inhibition, most hits filed as inhibitors; active means well fitted curve in the direction sought with a large enough effect; inconclusive means small, poorly fitted or top-dose-only effect, or another doubt; inactive means no such curve, though single readings can be large; an effect the other way counts as inactive or inconclusive;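 further: IP1 builds up when IMPase is blocked and the TR-FRET signal falls; potency means the concentration at half of the fitted maximal effect; plate controls were basal vehicle for no effect and high inhibitor control for full effect; nearly all actives have a fitted effect of over 50% in size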
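Test compounds were applied to CHO-M1 cells previously cultured for 16–30 h at 2000 per well. A small lithium amount accompanied them; after 30 min at 37C, IP1 was quantified by TR-FRET.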
ALDH1A1 inh: ALDH1A1 (human) enzyme inhibition; Purified ALDH1A1, NADH fluorescence, propionaldehyde substrate; Potency, µM (series often up to 75.3 µM), inactives show top-dose activity, negative = inhibition, usual class: inhibitors; P00352; 220,000 compounds, 7.3% hits;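 further: potency means the concentration at half of the fitted maximal effect; plate controls were no enzyme wells and a reference inhibitor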
Target sequence (P00352 whole entry, looked up): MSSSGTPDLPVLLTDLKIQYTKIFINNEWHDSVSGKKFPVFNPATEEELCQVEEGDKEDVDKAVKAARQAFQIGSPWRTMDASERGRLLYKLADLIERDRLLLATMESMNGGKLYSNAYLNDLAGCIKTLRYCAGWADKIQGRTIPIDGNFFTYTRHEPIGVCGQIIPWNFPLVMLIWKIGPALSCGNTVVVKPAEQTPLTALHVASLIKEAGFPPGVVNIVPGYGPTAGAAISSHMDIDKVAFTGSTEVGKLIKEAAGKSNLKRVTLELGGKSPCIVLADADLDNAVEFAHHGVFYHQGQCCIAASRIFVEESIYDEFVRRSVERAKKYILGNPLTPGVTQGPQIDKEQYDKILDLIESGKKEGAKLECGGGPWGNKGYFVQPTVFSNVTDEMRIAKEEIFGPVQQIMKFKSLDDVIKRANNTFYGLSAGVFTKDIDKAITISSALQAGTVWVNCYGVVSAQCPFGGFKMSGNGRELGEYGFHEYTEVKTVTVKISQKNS
IMPase inh: membrane-permeable compound that blocks inositol monophosphatase; P97697; CHO-M1 cells, IP1 accumulation, HTRF TR-FRET ratio; inhibition (IP1 accumulation), % at 46.1 µM; 120,000 tested, under 10 active; AID 901; active means well fitted curve in the direction sought with a large enough effect in the signal ratio, not every such curve was filed as active; inconclusive means small, poorly fitted or top-dose-only effect, or a change in a side signal; inactive means no such curve, though single readings can be large or run the other way; the % refers to the signal ratio;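 further: cells stimulated with carbachol in lithium chloride buffer; plate controls were DMSO basal wells for no effect and reference inhibitor wells for full effect; higher means more IMPase inhibition seen as more IP1 and lower FRET ratio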
Target sequence (P97697 whole entry, looked up): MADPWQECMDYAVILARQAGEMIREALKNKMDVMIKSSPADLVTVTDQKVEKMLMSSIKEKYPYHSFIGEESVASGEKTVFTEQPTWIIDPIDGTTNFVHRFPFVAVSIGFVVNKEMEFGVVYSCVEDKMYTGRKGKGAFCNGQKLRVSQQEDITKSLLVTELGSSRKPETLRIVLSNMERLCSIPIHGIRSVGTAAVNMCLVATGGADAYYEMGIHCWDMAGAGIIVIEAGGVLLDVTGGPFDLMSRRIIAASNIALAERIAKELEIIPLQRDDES
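Seeded CHO-M1 cells were dosed with compound at up to 46 uM, stimulated with carbachol for 30 min, then lysed in IP-One detection reagents. Higher IP1 lowers the TR-FRET signal.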
NPSR antagonist: blocks cAMP signaling of the human neuropeptide S receptor | CHO-NPSR cells, cAMP TR-FRET, antagonist mode | 220,000 compounds, 1% hits | Q6W5P4 | Potency, µM (doses to about 38.3 µM), for inactives: top-dose activity change, negative = inhibition, hits mostly inhibitors; active means well fitted curve in the direction sought with a large enough effect; inconclusive means small, poorly fitted or top-dose-only effect, or another doubt; inactive means no such curve, though single readings can be large; an effect the other way counts as inactive or inconclusive; further: potency means the concentration at half of the fitted maximal effect; nearly all actives have a fitted effect of over 50% in size
HPGD inh: inhibitors of human 15-hydroxyprostaglandin dehydrogenase (HPGD) | P15428 | purified HPGD, NADH fluorescence kinetic, PGE2 substrate | Potency, µM, inactives show at the top dose activity change, negative = inhibition, most hits filed as inhibitors | 150,000 compounds, 4.3% hits | AID 894; further: potency means the concentration at half of the fitted maximal effect
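20 nM HPGD preincubated 15 min at room temperature with compound in 50 mM Tris-HCl pH 8, 0.01% Tween 20. Started with 1 mM NAD+ and 30 uM prostaglandin E2; NADH fluorescence (360/450 nm) read 5 times over 30-s intervals, last minus first.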
PNC assembly inh: perinucleolar compartment assembly inhibition. PC3M PTB-GFP, PNC prevalence imaging, 16 h; active compounds read low. activity change (PNC), negative = inhibition, % at 10 µM. 140,000 compounds, 3.1% hits;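 active means readout at or below -70, meaning at least 70% loss of cells showing the perinucleolar compartment, a nuclear body marking cancer cells; inconclusive means readout between -30 and a set limit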;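 further: plate controls were DMSO wells for no effect and camptothecin positive control wells for full effect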
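Compounds are pinned in duplicate onto adhered PC3M cells stably expressing GFP-tagged PTB and incubated 16 h at 37 C. Cells are then fixed, nuclei stained with Hoechst, and PNC-positive cells counted.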
* = called active by the depositor; ? = inconclusive; · = not tested or not shown; [ ] = remark or other dose. Rows were chosen to be rich in hits. Some 11% of all compounds tested hit in one or more screens of this group. Unless noted, the call rests on the fitted dose curve; in most records, active means well fitted inhibition curve with a large enough effect (not every such curve was filed as active); inconclusive means small, poorly fitted or top-dose-only effect, or another doubt; inactive means no such curve, though single readings can be large or run the other way. Unless noted, on the % scale 0 is the no-effect control and ±100 the full control effect.

SMILES	IMPase Li cell	ALDH1A1 inh	IMPase inh	NPSR antagonist	HPGD inh	PNC assembly inh
CC(C)CNS(=O)(=O)c1ccc2c(c1)OCCO2	14%[38.3 µM]	-4%	5	-6%[46.1 µM]	32µM*	36
Cn1ccnc1SCC(=O)c1ccc(Cl)cc1	-1%	14µM*	·	10%	·	·
COc1ccc(OC)c(NC(=S)NCc2cccnc2)c1	3%	-9%	·	14%	-13%	-5
c1ccc(-c2nnc(-c3ccccc3)o2)cc1	1%[38.3 µM]	0%	3	-16%[46.1 µM]	-13%	48
COC(=O)C1=C(C)NC2=C(C(=O)c3ccccc32)C1c1cccc(OC)c1 (centres undefined)	·	·	·	-14%	·	·
Cc1cc(C)nc(NS(=O)(=O)c2ccc(NC(=O)Cc3ccccc3)cc2)n1	-8%	-14%	·	-10%	·	·
O=C(Cn1c(=O)oc2cc(S(=O)(=O)N3CCCCC3)ccc21)N1CCc2ccccc21	-2%[38.3 µM]	5%	-3	-4%[46.1 µM]	-10%	11
O=c1cnnc(NCc2ccccc2)[nH]1	7%[38.3 µM]	-8%	0	-13%[46.1 µM]	-13%	32
C=CCN(CC=C)C(=S)NC(=O)c1ccc(OC)c(Br)c1	-3%[38.3 µM]	?	-5	-4%[46.1 µM]	-15%	-86*
COC(=O)c1ccc(N2C(=O)CC(N3CCOCC3)C2=O)cc1 (centres undefined)	-25%[38.3 µM]	28µM*	-11	5%[46.1 µM]	-7%	?
COc1ccc(N2C(=O)[C@H]3[C@@H](C2=O)C2c4ccccc4C=NN2[C@H]3C(=O)C(C)(C)C)cc1 (some centres undefined)	·	·	·	-8%	·	·
Nn1c(SCc2cccc3ccccc23)nnc1-c1ccco1	-25%[38.3 µM]	-8%	?	4%[46.1 µM]	14µM*	-1
CCCC=O	7%	3.5µM*	·	·	-11%	·
COc1cccc(NC(=O)CN2CCN(c3ccccc3F)CC2)c1	29%[38.3 µM]	10µM*	0	-18%[46.1 µM]	-6%	?
CC(/C=N/n1c(COc2ccccc2)n[nH]c1=S)=C\c1ccccc1	5%[38.3 µM]	?	1	-14%[46.1 µM]	5.6µM*	80
CCc1cccc(CC)c1NC(=O)CN1C(=O)C(=O)c2ccccc21	·	·	10	·	·	·
COC(=O)C(CCSC)NC(=O)c1cc2c(n(-c3ccc(C)cc3)c1=O)CC(C)(C)CC2=O (centres undefined)	·	·	2	·	·	·
NC(=O)COC(=O)c1ccccc1Nc1ccc(SC(F)F)cc1	5%	6%	·	9%	11µM*	65
Cc1cc(=O)[nH]c(N/N=C/c2sccc2C)n1	-1%	3%	·	-8%	40µM*	-9
COc1ncc2nc(CCc3ccccc3)c(=O)n(C)c2n1	-3%	?	·	·	-18%	·
O=C(COc1ccc(-c2nnc(N3CCCCC3)c3ccccc23)cc1)N1CCCCC1	4%	6%	-12[1.84 µM]	1%[46.1 µM]	?	?
COc1ccc(NC(=O)Cn2ncc(Cl)c(Cl)c2=O)cc1S(=O)(=O)N1CCOCC1	-8%	11µM*	·	-31%	-4%	-26
Cc1ccc(C)c(-n2nnnc2Sc2nnnn2-c2ccccc2)c1	0%[38.3 µM]	22µM*	5	-14%[46.1 µM]	-7%	0
Cc1ccc(S(=O)(=O)N(C)CC(=O)N2CCCC2)cc1	-2%	3.5µM*	10	3%[46.1 µM]	-13%	1
Cc1ccc(NC(=O)CN2C(=O)NC3(CCC(C)CC3)C2=O)c(Cl)c1 (centres undefined)	-9%[38.3 µM]	-10%	-9	9%[46.1 µM]	-10%	-127*
SMILES	IMPase Li cell	ALDH1A1 inh	IMPase inh	NPSR antagonist	HPGD inh	PNC assembly inh
Cc1ccc(-c2ccc([C@H]3[C@H]4C=CC[C@@H](C)[C@@H]4C(=O)N3Cc3ccccc3)c(F)c2)cc1	·	·	·	-41%	·	·
O=C(CCCCCN1C(=O)c2ccccc2C1=O)Nc1ccc(F)cc1	15%	?	4	-5%[46.1 µM]	18µM*	-100*
OCCN1CCN(Cc2cc(Br)cc(Br)c2O)CC1	32%[38.3 µM]	-1%	0	-4%[46.1 µM]	-4%	-19
COc1ccc(N2CCN(CCNC(=O)c3ccc4c(c3)[nH]c(=S)n3c5ccccc5nc43)CC2)cc1	14µM*	?	·	-20%	·	·
CCc1ccc(C(=O)NNc2ccc(C)c(Cl)c2)cc1	·	·	·	-3%[7.67 µM]	·	·
CCC(Oc1ccccc1)C(=O)Nc1nnc(C)s1 (centres undefined)	-4%[38.3 µM]	5%	-5	6%[46.1 µM]	-4%	-117*
COc1ccc(S(=O)(=O)NC(C)(C)C)cc1-c1nnc2c3ccccc3c(C)nn12	24%[38.3 µM]	6%	7	-1%[46.1 µM]	-29%	36
O=C(c1ccco1)N1CCC2(CC1)CN(c1ccccc1)C2	-6%	14µM*	·	·	-8%	·
COc1ccccc1Oc1nc2c(c(=O)n(Cc3ccccc3F)c(=O)n2C)n1C	1%[38.3 µM]	8.9µM*	-4	-19%[46.1 µM]	14µM*	-30
CCOc1ccc(C(Nc2cccnc2)c2cc(Cl)c3cccnc3c2O)cc1 (centres undefined)	-6%	1.3µM*	·	4%	·	·
COc1cc(/C=C/C(=O)O)cc(S(=O)(=O)Nc2ccc3nc(C)sc3c2)c1OC	·	·	·	14%	·	·
c1ccc(CCN(Cc2ccccc2)C2CCN(C3CCCC3)CC2)cc1	30%	40µM*	·	-34%	·	·
CC(=O)NC(Cc1cccc(F)c1)C(=O)NC1CCN(C(=O)c2ccc(C)cc2)CC1 (centres undefined)	6%	14µM*	·	-10%	·	·
COc1ccc(NC(=O)CO/N=C2\CCCc3nonc32)cc1	-1%	1%	4	-2%[46.1 µM]	-9%	?
C(=N\n1cnnc1)/c1cccc(OCCOc2ccccc2)c1	16%[38.3 µM]	-10%	5	16%[46.1 µM]	-29%	-10
O=C(CSc1nc2ccc(Cl)cc2[nH]1)NCCc1ccccc1	0%	-8%	·	2%	-3%	?
CCOc1c2ccc(C(=O)NCCc3ccc(C)cc3)cc2nn1CC	1%[38.3 µM]	?	3	-3%[46.1 µM]	?	-113*
Cc1cccc(CSC(=N)N)c1	·	8%	-9	-3%[46.1 µM]	·	-115*
CCN(CC)S(=O)(=O)c1cccc(S(=O)(=O)c2cccc(S(=O)(=O)N(CC)CC)c2)c1	9%[38.3 µM]	?	17	-20%[46.1 µM]	4%	-4
CC(=C/c1ccc(C(C)C)cc1)/C=N/NC(=O)Cn1nnnc1N	·	-8%	·	5%	·	·
CN1C(CC(=O)Nc2ccc(Cl)cc2Cl)c2ccccc2CC1(C)C (centres undefined)	·	·	·	48%	·	·
COc1ccc(OC)c(N2Cc3ccccc3C2)c1	7%	-19%	-8	-23%[46.1 µM]	-18%	?
CCCNc1nc2c(c(=O)[nH]c(=O)n2C)n1CCCc1ccccc1	-6%[38.3 µM]	1%	11	-22%[46.1 µM]	-12%	8
